Common to all, as to assay: DAPPL (digital affinity profiling via proximity ligation, sequencing); 10 mM Tris-HCl pH 7.5, 50 mM NaCl, 1 mM DTT, 4% glycerol, room temperature, 30 min; GST-TFs on glutathione beads, 16-mer random dsDNA library, 0.1% formaldehyde crosslink after washing; high values mean tight binding
Holding throughout (conditions): protein: recombinant; tags: N-terminal GST; dsDNA, one strand shown

Assay [1] concerns the target T1, FLI1 (Homo sapiens, UniProt Q01543 1-452).
T1 sequence: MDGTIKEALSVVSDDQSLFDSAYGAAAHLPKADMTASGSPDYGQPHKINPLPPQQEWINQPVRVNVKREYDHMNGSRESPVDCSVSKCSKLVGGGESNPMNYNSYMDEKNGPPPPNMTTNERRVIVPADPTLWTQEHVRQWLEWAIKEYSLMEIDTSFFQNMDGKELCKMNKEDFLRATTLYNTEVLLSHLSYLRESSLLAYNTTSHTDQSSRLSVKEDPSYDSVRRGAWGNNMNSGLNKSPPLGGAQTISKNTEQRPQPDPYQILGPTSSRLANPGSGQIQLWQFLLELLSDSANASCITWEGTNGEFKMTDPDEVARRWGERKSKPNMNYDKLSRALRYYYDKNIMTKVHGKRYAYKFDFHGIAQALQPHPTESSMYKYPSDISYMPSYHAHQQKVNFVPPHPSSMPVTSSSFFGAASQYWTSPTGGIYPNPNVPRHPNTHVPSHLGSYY
A digest of the protocol: (§1)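 Beads coated with glutathione captured GST-fused human transcription factors that had been expressed in yeast, and the factors were then given DNA barcodes and pooled with a tag-only sample. The pools were incubated with 200 nmole of a random double-stranded 16-mer DNA library in Tris/NaCl/DTT/glycerol buffer for 30 min at room temperature, washed, crosslinked with 0.1% formaldehyde and proximity-ligated with BsaI/T4 ligase at 37 °C for 1 h. PCR amplification and Illumina NextSeq500 sequencing came last. Binding signal is each hexamer's read frequency for a factor divided by its frequency for the tag-only sample.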

Assay [2] concerns the target T2, ELK1 (Homo sapiens, UniProt P19419 1-428).
T2 sequence: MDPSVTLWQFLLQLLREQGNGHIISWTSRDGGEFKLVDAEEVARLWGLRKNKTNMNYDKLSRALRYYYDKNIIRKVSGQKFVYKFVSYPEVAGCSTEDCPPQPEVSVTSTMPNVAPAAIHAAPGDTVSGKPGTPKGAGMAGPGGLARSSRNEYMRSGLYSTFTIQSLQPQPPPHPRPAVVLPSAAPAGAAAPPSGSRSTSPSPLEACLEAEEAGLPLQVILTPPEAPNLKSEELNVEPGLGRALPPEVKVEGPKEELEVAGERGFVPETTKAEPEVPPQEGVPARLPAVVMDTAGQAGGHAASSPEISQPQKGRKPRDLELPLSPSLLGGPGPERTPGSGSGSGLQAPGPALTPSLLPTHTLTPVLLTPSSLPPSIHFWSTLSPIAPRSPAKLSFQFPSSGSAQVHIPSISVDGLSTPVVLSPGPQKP
Summed up: as §1

Assay [3] deals with T3, ERG (Homo sapiens, UniProt P11308 1-479).
T3 sequence: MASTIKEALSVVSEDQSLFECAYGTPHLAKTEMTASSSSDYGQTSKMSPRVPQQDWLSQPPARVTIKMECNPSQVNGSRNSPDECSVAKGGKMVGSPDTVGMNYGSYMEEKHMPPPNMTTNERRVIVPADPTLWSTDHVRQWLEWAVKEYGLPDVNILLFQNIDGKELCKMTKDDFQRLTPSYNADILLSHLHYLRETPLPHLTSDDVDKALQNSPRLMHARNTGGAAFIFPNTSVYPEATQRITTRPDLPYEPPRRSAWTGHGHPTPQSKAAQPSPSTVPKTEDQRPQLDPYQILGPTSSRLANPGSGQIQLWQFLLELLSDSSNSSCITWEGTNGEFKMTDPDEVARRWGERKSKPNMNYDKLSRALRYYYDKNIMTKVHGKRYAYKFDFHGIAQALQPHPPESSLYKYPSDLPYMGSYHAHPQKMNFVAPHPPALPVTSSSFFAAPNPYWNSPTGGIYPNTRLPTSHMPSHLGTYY
Summed up:
as §1

The target of assay [4] is ELF1 (Homo sapiens, UniProt P32519 1-619). A digest of the protocol:
as §1

Assay [5] addresses T4, EHF (Homo sapiens, UniProt Q9NZC4 1-300).
T4 sequence: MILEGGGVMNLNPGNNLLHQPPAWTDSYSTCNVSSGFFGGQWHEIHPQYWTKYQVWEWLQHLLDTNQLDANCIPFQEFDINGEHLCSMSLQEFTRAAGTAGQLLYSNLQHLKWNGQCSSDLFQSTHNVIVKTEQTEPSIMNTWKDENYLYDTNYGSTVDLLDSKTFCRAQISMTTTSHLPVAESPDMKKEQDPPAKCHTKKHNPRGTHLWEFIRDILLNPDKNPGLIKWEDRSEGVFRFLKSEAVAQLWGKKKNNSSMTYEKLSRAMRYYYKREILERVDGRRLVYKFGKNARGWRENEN
Summed up:
as §1

Assay [6] concerns the target SPIB (Homo sapiens, UniProt Q01892 1-262). A digest of the protocol:
as §1

In assay [7] the target is T5, ELK3 (Homo sapiens, UniProt P41970 1-407).
T5 sequence: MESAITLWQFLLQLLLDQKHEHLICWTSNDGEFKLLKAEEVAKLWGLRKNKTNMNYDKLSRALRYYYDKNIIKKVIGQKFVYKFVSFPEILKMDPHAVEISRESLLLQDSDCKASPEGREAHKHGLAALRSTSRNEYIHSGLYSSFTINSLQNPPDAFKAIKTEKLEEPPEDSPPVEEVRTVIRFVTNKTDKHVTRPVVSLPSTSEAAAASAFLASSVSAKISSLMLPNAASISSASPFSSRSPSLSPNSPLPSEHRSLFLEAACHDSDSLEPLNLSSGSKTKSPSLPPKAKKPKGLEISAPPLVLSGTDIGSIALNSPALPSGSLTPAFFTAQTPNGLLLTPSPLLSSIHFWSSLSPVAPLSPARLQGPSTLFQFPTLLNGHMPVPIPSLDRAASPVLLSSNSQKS
A digest of the protocol:
as §1

For assay [8], the target named is T6, FEV (Homo sapiens, UniProt Q99581 1-238).
T6 sequence: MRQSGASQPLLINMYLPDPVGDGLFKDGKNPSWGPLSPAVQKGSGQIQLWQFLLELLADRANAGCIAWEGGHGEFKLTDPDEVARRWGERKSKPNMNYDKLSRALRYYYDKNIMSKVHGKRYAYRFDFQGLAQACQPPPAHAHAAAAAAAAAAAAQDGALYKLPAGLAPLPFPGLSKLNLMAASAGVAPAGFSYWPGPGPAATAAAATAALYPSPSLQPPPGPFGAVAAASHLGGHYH
A digest of the protocol:
as §1

The target of assay [9] is ETV5 (Homo sapiens, UniProt P41161 1-510). Summed up: as §1
ETV5, sequence (P41161 whole entry): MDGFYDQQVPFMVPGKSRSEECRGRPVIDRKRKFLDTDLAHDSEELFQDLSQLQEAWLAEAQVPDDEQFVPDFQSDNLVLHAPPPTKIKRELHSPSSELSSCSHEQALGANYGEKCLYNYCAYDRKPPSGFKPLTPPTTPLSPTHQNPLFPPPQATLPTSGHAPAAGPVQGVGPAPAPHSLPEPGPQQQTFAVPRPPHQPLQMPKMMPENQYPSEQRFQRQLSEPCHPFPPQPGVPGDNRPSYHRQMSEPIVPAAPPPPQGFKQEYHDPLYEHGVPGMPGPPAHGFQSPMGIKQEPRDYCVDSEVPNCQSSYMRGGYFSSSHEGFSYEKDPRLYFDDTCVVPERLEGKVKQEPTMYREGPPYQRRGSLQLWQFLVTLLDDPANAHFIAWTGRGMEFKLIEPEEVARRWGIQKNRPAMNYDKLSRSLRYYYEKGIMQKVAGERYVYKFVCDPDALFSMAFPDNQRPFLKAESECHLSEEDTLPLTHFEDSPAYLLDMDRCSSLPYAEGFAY
In assay [10] the target is T7, SPIC (Homo sapiens, UniProt Q8N5J4 1-248).
T7 sequence: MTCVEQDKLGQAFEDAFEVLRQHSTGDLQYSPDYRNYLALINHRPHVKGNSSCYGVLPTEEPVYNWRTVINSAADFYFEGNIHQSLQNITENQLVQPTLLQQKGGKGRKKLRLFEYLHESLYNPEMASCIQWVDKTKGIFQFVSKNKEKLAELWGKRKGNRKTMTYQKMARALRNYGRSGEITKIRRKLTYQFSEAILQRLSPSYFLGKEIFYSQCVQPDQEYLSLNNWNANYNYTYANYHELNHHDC
Summed up: as §1

Assay [11] has as its target ELF4 (Homo sapiens, UniProt Q99607 1-663). Summed up:
as §1

The target in assay [12] is ETV1 (Homo sapiens, UniProt P50549 1-477). A digest of the protocol: as §1
ETV1, sequence (P50549 whole entry): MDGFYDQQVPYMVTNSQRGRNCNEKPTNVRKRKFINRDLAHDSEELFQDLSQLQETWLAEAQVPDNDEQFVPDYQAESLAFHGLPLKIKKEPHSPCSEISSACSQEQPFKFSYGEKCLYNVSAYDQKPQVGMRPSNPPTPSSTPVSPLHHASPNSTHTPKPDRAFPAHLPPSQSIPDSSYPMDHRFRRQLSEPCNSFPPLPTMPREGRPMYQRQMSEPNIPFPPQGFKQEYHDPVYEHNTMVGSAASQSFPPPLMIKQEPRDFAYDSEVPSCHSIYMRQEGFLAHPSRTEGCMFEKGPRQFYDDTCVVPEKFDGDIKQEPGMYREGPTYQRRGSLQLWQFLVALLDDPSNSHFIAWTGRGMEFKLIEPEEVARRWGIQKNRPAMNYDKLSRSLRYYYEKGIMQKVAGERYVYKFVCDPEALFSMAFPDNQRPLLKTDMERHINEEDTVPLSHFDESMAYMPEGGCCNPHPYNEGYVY
Assay [13] addresses T8, ERF (Homo sapiens, UniProt P50548 1-548).
T8 sequence: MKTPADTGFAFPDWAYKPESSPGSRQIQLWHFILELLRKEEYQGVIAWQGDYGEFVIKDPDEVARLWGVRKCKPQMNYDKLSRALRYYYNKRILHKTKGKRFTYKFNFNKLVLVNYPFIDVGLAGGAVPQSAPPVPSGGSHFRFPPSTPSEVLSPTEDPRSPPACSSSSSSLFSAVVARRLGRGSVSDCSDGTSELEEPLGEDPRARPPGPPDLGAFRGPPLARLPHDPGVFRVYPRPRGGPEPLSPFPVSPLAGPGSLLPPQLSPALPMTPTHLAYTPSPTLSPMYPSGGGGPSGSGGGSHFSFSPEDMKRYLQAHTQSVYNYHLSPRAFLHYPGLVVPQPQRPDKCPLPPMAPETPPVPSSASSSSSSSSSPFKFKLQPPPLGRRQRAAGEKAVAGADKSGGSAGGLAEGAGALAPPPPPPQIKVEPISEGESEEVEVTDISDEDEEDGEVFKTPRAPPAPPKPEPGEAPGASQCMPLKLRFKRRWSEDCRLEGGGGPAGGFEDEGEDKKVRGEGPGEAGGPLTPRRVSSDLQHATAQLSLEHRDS
Summed up: as §1

In assay [14] the target is T9, ETV3L (Homo sapiens, UniProt Q6ZN32 1-361).
T9 sequence: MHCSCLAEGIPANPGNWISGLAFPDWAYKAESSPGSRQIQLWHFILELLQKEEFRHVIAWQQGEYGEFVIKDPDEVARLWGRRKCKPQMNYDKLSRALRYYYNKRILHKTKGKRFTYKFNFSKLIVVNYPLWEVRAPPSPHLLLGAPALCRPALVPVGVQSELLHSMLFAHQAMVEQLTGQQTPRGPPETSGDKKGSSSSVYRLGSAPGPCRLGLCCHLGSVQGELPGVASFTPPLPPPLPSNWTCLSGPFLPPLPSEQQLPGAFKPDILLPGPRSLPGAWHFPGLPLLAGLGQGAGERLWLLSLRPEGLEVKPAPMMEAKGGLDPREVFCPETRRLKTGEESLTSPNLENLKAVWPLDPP
A digest of the protocol: as §1

Assay [15] deals with T10, ETS2 (Homo sapiens, UniProt P15036 1-469).
T10 sequence: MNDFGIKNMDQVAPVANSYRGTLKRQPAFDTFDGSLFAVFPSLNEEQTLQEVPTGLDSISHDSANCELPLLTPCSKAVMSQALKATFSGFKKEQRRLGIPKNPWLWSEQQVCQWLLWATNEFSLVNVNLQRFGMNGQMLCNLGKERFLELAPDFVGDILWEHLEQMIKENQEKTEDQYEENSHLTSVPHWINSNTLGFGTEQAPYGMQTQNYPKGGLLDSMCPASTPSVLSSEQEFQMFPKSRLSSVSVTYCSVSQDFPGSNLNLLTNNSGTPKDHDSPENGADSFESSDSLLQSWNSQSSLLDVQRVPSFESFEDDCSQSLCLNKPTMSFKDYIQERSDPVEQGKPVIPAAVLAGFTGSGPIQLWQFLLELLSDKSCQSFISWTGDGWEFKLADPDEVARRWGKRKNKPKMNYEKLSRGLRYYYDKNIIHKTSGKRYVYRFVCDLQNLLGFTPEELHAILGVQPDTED
Summed up: as §1

Assay [16] concerns the target T11, ELF5 (Homo sapiens, UniProt Q9UKW6-2 1-255).
T11 sequence: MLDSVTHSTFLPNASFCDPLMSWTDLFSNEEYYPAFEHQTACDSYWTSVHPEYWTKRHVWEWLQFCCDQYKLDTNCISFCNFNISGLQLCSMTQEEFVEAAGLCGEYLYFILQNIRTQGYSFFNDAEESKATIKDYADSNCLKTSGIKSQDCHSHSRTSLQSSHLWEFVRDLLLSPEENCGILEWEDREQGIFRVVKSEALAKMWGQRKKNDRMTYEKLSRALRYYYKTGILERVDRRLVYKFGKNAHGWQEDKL
A digest of the protocol:
as §1

Assay [17] concerns the target T12, ETV3 (Homo sapiens, UniProt P41162-2 1-143).
T12 sequence: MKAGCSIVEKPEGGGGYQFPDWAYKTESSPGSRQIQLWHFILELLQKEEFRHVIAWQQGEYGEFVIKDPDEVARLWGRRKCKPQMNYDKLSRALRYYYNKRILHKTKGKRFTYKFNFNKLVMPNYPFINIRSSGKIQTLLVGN
Summed up: as §1

Assay [18] deals with ETV6 (Homo sapiens, UniProt P41212 1-452). A digest of the protocol: as §1
ETV6, sequence (P41212 whole entry): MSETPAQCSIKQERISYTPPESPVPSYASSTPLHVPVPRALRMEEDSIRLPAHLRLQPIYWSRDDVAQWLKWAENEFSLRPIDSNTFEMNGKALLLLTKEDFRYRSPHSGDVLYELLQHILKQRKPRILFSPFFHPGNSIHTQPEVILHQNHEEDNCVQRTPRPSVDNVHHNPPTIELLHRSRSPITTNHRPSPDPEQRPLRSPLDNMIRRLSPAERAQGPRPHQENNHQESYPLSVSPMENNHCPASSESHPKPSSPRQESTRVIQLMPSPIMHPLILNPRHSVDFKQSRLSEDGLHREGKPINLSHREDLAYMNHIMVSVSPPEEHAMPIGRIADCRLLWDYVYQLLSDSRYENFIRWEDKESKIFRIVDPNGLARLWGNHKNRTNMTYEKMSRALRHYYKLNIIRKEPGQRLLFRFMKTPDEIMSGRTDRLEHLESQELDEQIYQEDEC

ELF4, sequence (Q99607 whole entry): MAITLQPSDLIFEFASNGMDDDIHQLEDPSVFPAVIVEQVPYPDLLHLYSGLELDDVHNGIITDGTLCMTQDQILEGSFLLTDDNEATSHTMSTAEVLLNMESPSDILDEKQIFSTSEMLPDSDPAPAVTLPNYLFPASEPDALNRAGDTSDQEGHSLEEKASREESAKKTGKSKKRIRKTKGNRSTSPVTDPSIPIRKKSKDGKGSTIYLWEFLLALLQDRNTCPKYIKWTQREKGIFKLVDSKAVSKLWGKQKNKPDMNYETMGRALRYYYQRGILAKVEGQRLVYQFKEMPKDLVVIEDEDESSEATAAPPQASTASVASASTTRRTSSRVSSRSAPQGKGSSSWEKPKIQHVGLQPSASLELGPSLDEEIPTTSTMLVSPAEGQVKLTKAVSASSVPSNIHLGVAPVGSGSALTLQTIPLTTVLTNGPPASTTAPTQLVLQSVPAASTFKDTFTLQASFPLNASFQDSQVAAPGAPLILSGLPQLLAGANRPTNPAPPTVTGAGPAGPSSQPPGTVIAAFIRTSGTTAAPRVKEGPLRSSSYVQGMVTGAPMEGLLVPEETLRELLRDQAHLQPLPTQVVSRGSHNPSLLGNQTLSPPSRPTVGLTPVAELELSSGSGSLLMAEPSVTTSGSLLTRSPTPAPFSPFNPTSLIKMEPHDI
SPIB, sequence (Q01892 whole entry): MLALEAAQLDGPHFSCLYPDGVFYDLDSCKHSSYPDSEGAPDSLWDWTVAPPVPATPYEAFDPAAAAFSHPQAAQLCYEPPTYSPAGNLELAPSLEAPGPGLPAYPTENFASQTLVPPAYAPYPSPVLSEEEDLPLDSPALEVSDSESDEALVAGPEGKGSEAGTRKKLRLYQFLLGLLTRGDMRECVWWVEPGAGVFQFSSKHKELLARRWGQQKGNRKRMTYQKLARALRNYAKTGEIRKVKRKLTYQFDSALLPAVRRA
ELF1, sequence (P32519 whole entry): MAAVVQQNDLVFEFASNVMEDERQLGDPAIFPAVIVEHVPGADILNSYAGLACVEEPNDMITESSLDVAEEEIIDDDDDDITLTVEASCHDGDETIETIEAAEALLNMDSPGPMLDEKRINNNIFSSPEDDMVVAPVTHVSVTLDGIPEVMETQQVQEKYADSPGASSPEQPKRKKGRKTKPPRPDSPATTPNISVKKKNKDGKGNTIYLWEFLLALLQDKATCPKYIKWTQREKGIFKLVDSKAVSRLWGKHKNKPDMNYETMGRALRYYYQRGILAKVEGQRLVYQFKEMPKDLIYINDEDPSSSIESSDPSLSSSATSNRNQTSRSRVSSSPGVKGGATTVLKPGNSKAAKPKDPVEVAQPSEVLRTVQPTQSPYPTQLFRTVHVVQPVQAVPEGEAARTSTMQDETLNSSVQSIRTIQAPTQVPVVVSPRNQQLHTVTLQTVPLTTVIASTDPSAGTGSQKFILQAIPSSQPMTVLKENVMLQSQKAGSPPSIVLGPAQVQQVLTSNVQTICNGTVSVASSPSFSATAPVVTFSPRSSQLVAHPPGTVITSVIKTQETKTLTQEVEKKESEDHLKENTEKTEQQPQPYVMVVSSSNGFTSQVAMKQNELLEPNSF

Turning to TAACCG, the binding signal was 1.06 fold enrichment (6-mer frequency, TF over GST control) in assay [1]; 1.05 fold enrichment (6-mer frequency, TF over GST control) in assay [2]; 1.06 fold enrichment (6-mer frequency, TF over GST control) in assay [3]; 1.1 fold enrichment (6-mer frequency, TF over GST control) in assay [4]; 1.06 fold enrichment (6-mer frequency, TF over GST control) in assay [5]; 1.18 fold enrichment (6-mer frequency, TF over GST control) in assay [6]. The binding signal in assay [7] is 1.13 fold enrichment (6-mer frequency, TF over GST control); in assay [8] it was 1.25 fold enrichment (6-mer frequency, TF over GST control); in assay [9], 1.07 fold enrichment (6-mer frequency, TF over GST control); in assay [10] it was 1.08 fold enrichment (6-mer frequency, TF over GST control); in assay [11] it was 1.06 fold enrichment (6-mer frequency, TF over GST control); in [12], 1.09 fold enrichment (6-mer frequency, TF over GST control). Moreover, the binding signal in [13] is 1.12 fold enrichment (6-mer frequency, TF over GST control); in [14], 1.08 fold enrichment (6-mer frequency, TF over GST control); in assay [15] it was 1.07 fold enrichment (6-mer frequency, TF over GST control); in [16] it was 1.05 fold enrichment (6-mer frequency, TF over GST control); in assay [17], 1.09 fold enrichment (6-mer frequency, TF over GST control); in assay [18], 1.08 fold enrichment (6-mer frequency, TF over GST control).
